# From PubChem BioAssay (NCI)
# Values joined by “and” are separate entries in the source; they are usually repeats but may differ in a detail not shown here. Equal values may be shown once. About 83,000 compounds went through this panel and 20% of them were active in at least one assay; those are over-represented in the sample as a whole.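 Cell lines were cultured in 96-well plates, exposed to a single compound concentration, and assessed for percent growth 48 hours later.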 Active and inactive are the calls of the source. The calls were made as follows: active = growth percent below 10; inactive = the rest.
# Tested on: HL-60(TB) leukemia
# Experiment: NCI-60 one-dose screen, 48 h (100 = growth as untreated, 0 = no growth, -100 = all killed)
# Details: 10 µM unless noted
row,SMILES,growth
1,N#CC1=C(N)Oc2ccc3ccccc3c2C1c1ccccc1 (centres undefined),2.02% (active)
2,COc1ccc(N)c(S)c1,93.4% (inactive)
3,COc1ccc(-c2nc3ccccn3c2/C=C/C(=O)c2cc(OC)c(OC)c(OC)c2)cc1,49.9% (inactive)
4,CCN(CC)Cc1cc2[nH]c3c4ccc(Cl)cc4ncc3c2cc1OC,-72.1% (active) and 94.6% (inactive)
5,N#CC1=C(N)Oc2c(sc3c(Br)cccc23)C1c1ccc(Cl)cc1 (centres undefined),-7.34% (active)
6,CCc1c(CC(=O)O)c2cc(C)ccc2n1Cc1ccc(Cl)cc1,89.3% (inactive) and 161% (inactive)
7,O=C1N(C2CCCCC2)C(=O)N1C1CCCCC1,-16.2% (active)
8,Oc1ccc(Cc2ccccc2Cl)c(O)c1,97.4% (inactive)
9,CC(NNC(=S)N1CCCCCC1)c1ccc2ccccc2n1 (centres undefined),28.8% (inactive)
10,CCCCNC(=O)CC1=C(C)/C(=C/c2[nH]c(-c3ccc[nH]3)cc2OC)N=C1C,12.9% (inactive)
11,COc1ccc2c(c1)[n+](=O)c(/C=C/C(=O)c1cc(OC)c(OC)c(OC)c1)c(C)n2[O-],-49.1% (active)
12,COc1cc(OC)cc(-c2cncn2-c2ccc(-c3nc4cc(OC)cc(OC)c4s3)cc2)c1,41% (inactive)
13,O=S(=O)(NCCCNc1cc(-c2cn(-c3ccccc3)nc2-c2cccc(O)c2)ccn1)c1ccccc1,42.8% (inactive)
14,Cc1ccc2nc(C[n+]3ccc4ccccc4c3)ccc2c1,26.1% (inactive)
15,NC(=S)NNC1CCCCC1,67.3% (inactive)
16,O=Nc1ccc(Nc2ccccc2)cc1,-1.72% (active)
17,Cn1cc(C(=O)c2nc(-c3c[nH]c4ccccc34)no2)c2ccccc21,58.5% (inactive)
18,FC(F)(F)c1cccc(-c2[nH]ncc2-c2nnnn2-c2ccccc2)c1,3.68% (active)
19,CCN(CC)CCOc1cccc2c1C(=O)c1cccc(OCCN(CC)CC)c1C2=O,19.7% (inactive)
20,CC(=O)c1c(-c2ccc(OC(F)(F)F)cc2)nc2ccccn12,115% (inactive)

row,SMILES,growth
1,COc1cc(/C=C/C(=O)c2c(C)nc3ccccc3c2C)ccc1OCCCN1CCN(C(=O)c2ccco2)CC1,74.7% (inactive)
2,CCOC(=O)c1c(C)nc2c(c1N)CC(=O)N2Cc1cc(F)cc(Cl)c1,79.1% (inactive)
3,COc1cc(-c2nn(-c3cccc(NC(=O)NCCNC(=O)c4ccccc4)c3)cc2-c2ccncc2)ccc1Cl,-8.76% (active)
4,COc1ccc(-c2cnnn2-c2nonc2-n2cccc2)cc1OC,11% (inactive)
5,COc1ccc(-c2nn(-c3ccccc3)cc2/C=C2/SC(=S)N(C)C2=O)cc1,95.8% (inactive)
6,CC1CCC(C(=O)O)N1 (centres undefined),79.7% (inactive)
7,COc1cc(C2CC(c3ccc(Cl)cc3)=NN2c2ccc(Cl)cc2)cc(OC)c1OC (centres undefined),97.9% (inactive)
8,C/C(=C(/c1ccc(Cl)cc1)c1ccc(OCCN2CCCC2)cc1)c1ccc(Cl)cc1,69.5% (inactive)
9,C=C1C(=O)O[C@H]2[C@H]1CC/C(Cn1cc(CNC(=O)c3cc4ccccc4[nH]3)nn1)=C\CC[C@@]1(C)O[C@@H]21,-20.8% (active)
10,Cc1cc2nc3ccc(=[N+](C)C)cc-3sc2cc1N,-50.3% (active) and -34.8% (active)
11,O=C(Nc1ccc(Cl)c(C(F)(F)F)c1)Nc1ccc(-c2cccnc2)cc1N1CCC(CO)CC1,-6.89% (active)
12,COc1ccc(C2=NN(C(C)=O)C(c3cc(OC)c(OC)c(OC)c3)C2)cc1 (centres undefined),95.2% (inactive)
13,CC1Cc2c(Cl)ncnc2N(C)c2ccc(F)cc21 (centres undefined),91.6% (inactive)
14,COc1ccccc1NC(=O)Cn1cc(CN2CCN(c3ccnc4cc(Cl)ccc34)CC2)nn1,131% (inactive)
15,O=C(c1ccccc1)C(CN1CCOCC1)c1ccccc1 (centres undefined),12.2% (inactive)
16,C#Cc1ccc(NC(=O)c2ccc(/C=C/C(=O)c3nccn3C)cc2)cc1,-27.2% (active)
17,OCC1OC(n2cnc3c(=S)nc[nH]c32)C(O)C1O (centres undefined),120% (inactive) and 50.9% (inactive)
18,CCCCC(=O)c1ccco1,103% (inactive)
19,Oc1c(Cl)cc(Cl)cc1/C=N/Nc1nnc(N/N=C/c2cc(Cl)cc(Cl)c2O)c2ccccc12,-24% (active)
